{
  "source": "PubChem BioAssay (EPA / NIEHS)",
  "note": "Results filed as inconclusive are left out. Activity calls are given as the source filed them. How the source made its calls: active means hit-call score of the fitted dose curve at least 0.9, where 1 is the maximum; inconclusive means response in the unintended direction; inactive means score below 0.9.",
  "data": [
    {"target": "human Adrenergic, Alpha 2c Receptor (Adra2C), ADRA2C (gene 152) (UniProt P18825)", "sequence (P18825 whole entry, looked up)": "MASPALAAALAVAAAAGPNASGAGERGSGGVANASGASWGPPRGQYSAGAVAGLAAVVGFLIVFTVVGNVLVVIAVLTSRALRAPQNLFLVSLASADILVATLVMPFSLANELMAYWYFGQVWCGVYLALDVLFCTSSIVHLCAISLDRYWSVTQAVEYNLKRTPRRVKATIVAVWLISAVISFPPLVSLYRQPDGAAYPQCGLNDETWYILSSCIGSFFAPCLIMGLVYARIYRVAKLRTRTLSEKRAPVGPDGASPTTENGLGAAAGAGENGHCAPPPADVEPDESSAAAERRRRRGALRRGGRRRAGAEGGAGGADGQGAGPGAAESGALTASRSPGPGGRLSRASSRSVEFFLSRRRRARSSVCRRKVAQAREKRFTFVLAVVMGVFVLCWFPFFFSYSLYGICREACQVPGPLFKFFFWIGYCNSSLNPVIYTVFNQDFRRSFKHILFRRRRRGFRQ", "assay": "NVS_GPCR_hAdra2C: NovaScreen (NVS) G Protein-Coupled Receptor Assay for human Adrenergic, Alpha 2c Receptor (Adra2C) (AID 2283259)", "in_short": "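Radioligand binding on Sf9-expressed receptor membranes, 1 h after chemical dosing, filter-based scintillation read-out. Loss of binding fitted positively versus DMSO; primary duplicate screen at 25 uM, actives retested in concentration series.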", "values": [
      {"smiles": "CCOC(=O)[C@]1(c2ccccc2)Oc2ccccc2[C@@H]1N", "AC50": "611 nM (active)"},
      {"smiles": "CCCCCCCCn1sccc1=O", "AC50": "6020 nM (active)"},
      {"smiles": "[Cl-].[Cl-].[Hg+2]", "AC50": "227 nM (active)"}
    ]},
    {"target": "Beta-2 adrenergic receptor (Homo sapiens) (UniProt P07550)", "sequence (P07550 whole entry, looked up)": "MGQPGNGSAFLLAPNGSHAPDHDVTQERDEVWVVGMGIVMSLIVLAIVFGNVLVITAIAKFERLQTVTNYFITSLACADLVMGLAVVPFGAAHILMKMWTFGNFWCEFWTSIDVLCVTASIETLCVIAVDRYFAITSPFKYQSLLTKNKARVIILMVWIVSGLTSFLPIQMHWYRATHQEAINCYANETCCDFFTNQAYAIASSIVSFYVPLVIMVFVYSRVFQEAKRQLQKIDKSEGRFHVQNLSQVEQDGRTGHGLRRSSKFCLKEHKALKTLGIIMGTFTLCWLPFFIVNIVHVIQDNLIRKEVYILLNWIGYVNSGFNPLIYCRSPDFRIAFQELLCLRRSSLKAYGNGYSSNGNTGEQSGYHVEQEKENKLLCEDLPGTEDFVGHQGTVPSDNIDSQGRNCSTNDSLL", "assay": "NVS_GPCR_hAdrb2: NovaScreen (NVS) G Protein-Coupled Receptor Assay for human Adrenergic, Beta 2 Receptor (Adrb2) (AID 2283261)", "method": "(§1) NVS_GPCR_hAdrb2 is a biochemical, single-readout assay that uses extracted gene-proteins from CHO in a cell-free assay. Measurements were taken 1 hour after chemical dosing in a 96-well plate.NVS_GPCR_hAdrb2 is one of one assay component(s) measured or calculated from the NVS_GPCR_hAdrb2 assay. It is designed to make measurements of radioligand binding, a form of binding reporter, as detected with scintillation counting signals by Filter-based radiodetection technology.Data from the assay component NVS_GPCR_hAdrb2 was analyzed into 1 assay endpoint. This assay endpoint, NVS_GPCR_hAdrb2, was analyzed in the positive analysis fitting direction relative to DMSO as the negative control and baseline of activity. Using a type of binding reporter, loss-of-signal activity can be used to understand changes in the binding as they relate to the gene ADRB2. Furthermore, this assay endpoint can be referred to as a primary readout, because the performed assay has only produced 1 assay endpoint. To generalize the intended target to other relatable targets, this assay endpoint is annotated to the gpcr intended target family, where the subfamily is rhodopsin-like receptor.\n(§2) Binding assays used specific radioligands (tritiated, iodinated) with non-radioactive competitive displacement ligands in agonist or antagonist protocols (as indicated) and various reference compounds and inhibitors to titrate specific binding to receptors and transporters. Most enzyme assays (CYPs, kinases, phosphatases, proteases, HDACs) used recombinant protein and specific substrates (fluorescence mostly, some colorimetric and radioactive) and inhibitors, followed by a biochemical separation of substrate and product. All assays for the biochemical HTS were initially run in duplicate at a single concentration (10 uM for CYP450 assays and 25 uM for all others). […] Each assay was run with positive and negative controls, and concurrent controls on every plate. The follow-up (secondary) screen tested active chemical-pairs in concentration series, as well as a few additional assays not tested in the primary screen, some selected negative inactives, and several cases re-run in the concentration series for confirmatory purposes.", "values": [
      {"smiles": "CCOC(=O)[C@]1(c2ccccc2)Oc2ccccc2[C@@H]1N", "AC50": "16800 nM (active)"},
      {"smiles": "CN(C)C(=O)Nc1ccc(Cl)cc1", "outcome": "inactive"},
      {"smiles": "[Cl-].[Cl-].[Hg+2]", "AC50": "925 nM (active)"},
      {"smiles": "CCC[CH2][Sn]([Cl])([CH2]CCC)[CH2]CCC", "AC50": "5470 nM (active)"},
      {"smiles": "c1ccc2c(c1)-c1cccc3cccc-2c13", "outcome": "inactive"},
      {"smiles": "Cc1cccc(N)c1N", "outcome": "inactive"}
    ]},
    {"target": "human Adrenergic, Beta 3 Receptor (Adrb3), ADRB3 (gene 155) (UniProt P13945)", "sequence (P13945 whole entry, looked up)": "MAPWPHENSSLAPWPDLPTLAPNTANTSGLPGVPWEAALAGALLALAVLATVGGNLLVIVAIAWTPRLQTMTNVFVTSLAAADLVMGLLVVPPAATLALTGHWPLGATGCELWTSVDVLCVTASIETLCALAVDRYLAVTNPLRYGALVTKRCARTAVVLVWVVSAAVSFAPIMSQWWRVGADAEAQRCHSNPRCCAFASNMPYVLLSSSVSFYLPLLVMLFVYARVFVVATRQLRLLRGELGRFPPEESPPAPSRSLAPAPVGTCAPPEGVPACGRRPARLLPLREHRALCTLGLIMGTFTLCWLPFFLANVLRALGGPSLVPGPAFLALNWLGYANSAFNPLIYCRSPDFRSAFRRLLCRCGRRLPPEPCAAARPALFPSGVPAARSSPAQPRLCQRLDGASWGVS", "assay": "NVS_GPCR_hAdrb3: NovaScreen (NVS) G Protein-Coupled Receptor Assay for human Adrenergic, Beta 3 Receptor (Adrb3) (AID 2283262)", "method": "as §1, with “NVS_GPCR_hAdrb3” for “NVS_GPCR_hAdrb2”, “SK-N-MC pretreated with isoproteronol and 8-bromo-cAMP” for “CHO”, “48-well plate.NVS_GPCR_hAdrb3” for “96-well plate.NVS_GPCR_hAdrb2”, “NVS_GPCR_hAdrb3,” for “NVS_GPCR_hAdrb2,”, “ADRB3.” for “ADRB2.”\nas §2", "values": [
      {"smiles": "CCOC(=O)[C@]1(c2ccccc2)Oc2ccccc2[C@@H]1N", "AC50": "4960 nM (active)"},
      {"smiles": "O=C(N[C@H](c1ccccc1)[C@@H]1CN2CCC1CC2)c1c(Cl)ccc(C(F)(F)F)c1Cl", "outcome": "inactive"},
      {"smiles": "[Cl-].[Cl-].[Hg+2]", "outcome": "inactive"},
      {"smiles": "CCC[CH2][Sn]([Cl])([CH2]CCC)[CH2]CCC", "AC50": "9810 nM (active)"}
    ]},
    {"target": "Type-1 angiotensin II receptor (Homo sapiens) (UniProt P30556)", "sequence (P30556 whole entry, looked up)": "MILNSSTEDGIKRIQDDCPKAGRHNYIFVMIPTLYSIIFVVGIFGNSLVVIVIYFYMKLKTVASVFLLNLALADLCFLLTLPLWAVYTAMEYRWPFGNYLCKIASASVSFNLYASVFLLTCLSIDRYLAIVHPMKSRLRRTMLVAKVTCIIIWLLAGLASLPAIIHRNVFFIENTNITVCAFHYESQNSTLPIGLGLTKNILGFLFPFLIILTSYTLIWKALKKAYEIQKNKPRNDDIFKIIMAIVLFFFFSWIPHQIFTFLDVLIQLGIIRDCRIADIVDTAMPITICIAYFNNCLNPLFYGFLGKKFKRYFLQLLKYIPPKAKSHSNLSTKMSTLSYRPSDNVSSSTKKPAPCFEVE", "assay": "NVS_GPCR_hAT1: NovaScreen (NVS) G Protein-Coupled Receptor Assay for human Angiotensin II receptor type 1 (AT1) (AID 2283263)", "method": "NVS_GPCR_hAT1 is a biochemical, single-readout assay that uses extracted gene-proteins from KAN-TS in a tissue-based cell-free assay. Measurements were taken 3 hours after chemical dosing in a 48-well plate.NVS_GPCR_hAT1 is one of one assay component(s) measured or calculated from the NVS_GPCR_hAT1 assay. It is designed to make measurements of radioligand binding, a form of binding reporter, as detected with scintillation counting signals by Filter-based radiodetection technology.Data from the assay component NVS_GPCR_hAT1 was analyzed into 1 assay endpoint. This assay endpoint, NVS_GPCR_hAT1, was analyzed in the positive analysis fitting direction relative to DMSO as the negative control and baseline of activity. Using a type of binding reporter, loss-of-signal activity can be used to understand changes in the binding as they relate to the gene AGTR1. Furthermore, this assay endpoint can be referred to as a primary readout, because the performed assay has only produced 1 assay endpoint. To generalize the intended target to other relatable targets, this assay endpoint is annotated to the gpcr intended target family, where the subfamily is rhodopsin-like receptor.\nBinding assays used specific radioligands (tritiated, iodinated) with non-radioactive competitive displacement ligands in agonist or antagonist protocols (as indicated) and various reference compounds and inhibitors to titrate specific binding to receptors and transporters. Most enzyme assays (CYPs, kinases, phosphatases, proteases, HDACs) used recombinant protein and specific substrates (fluorescence mostly, some colorimetric and radioactive) and inhibitors, followed by a biochemical separation of substrate and product. All assays for the biochemical HTS were initially run in duplicate at a single concentration (10 uM for CYP450 assays and 25 uM for all others). Assay-chemical combinations meeting a pre-defined threshold (e.g., 30% inhibition and other criteria defined below) were then run in singleton concentration-response format with maximum concentration of 20 uM for CYPs and 50 uM for all others. […]", "values": [
      {"smiles": "CCCCCCCCn1sccc1=O", "AC50": "10900 nM (active)"},
      {"smiles": "[Cl-].[Cl-].[Hg+2]", "AC50": "10700 nM (active)"},
      {"smiles": "CCC[CH2][Sn]([Cl])([CH2]CCC)[CH2]CCC", "AC50": "1780 nM (active)"}
    ]},
    {"target": "human Dopamine Receptor D4.4 (DRD4.4), DRD4 (gene 1815) (UniProt P21917)", "sequence (P21917 whole entry, looked up)": "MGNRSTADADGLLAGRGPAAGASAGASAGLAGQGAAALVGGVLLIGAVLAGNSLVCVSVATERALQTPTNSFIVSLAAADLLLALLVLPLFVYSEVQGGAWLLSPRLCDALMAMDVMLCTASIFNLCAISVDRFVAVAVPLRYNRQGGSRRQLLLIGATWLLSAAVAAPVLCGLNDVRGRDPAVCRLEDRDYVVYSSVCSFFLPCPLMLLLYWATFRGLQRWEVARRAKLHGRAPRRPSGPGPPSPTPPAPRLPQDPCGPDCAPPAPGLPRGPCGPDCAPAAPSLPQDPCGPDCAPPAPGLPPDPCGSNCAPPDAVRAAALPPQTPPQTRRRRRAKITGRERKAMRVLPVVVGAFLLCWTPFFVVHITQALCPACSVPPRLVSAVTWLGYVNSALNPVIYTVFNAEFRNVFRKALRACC", "assay": "NVS_GPCR_hDRD4.4: NovaScreen (NVS) G Protein-Coupled Receptor Assay for human Dopamine Receptor D4.4 (DRD4.4) (AID 2283264)", "in_short": "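Radioligand displacement on human DRD4.4 from CHO-derived membranes, 1 hour incubation, bound counts read by filtration and scintillation. Primary screen in duplicate at 25 uM; actives followed up in concentration series.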", "values": [
      {"smiles": "CCOC(=O)[C@]1(c2ccccc2)Oc2ccccc2[C@@H]1N", "AC50": "48.1 nM (active)"},
      {"smiles": "[Cl-].[Cl-].[Hg+2]", "AC50": "1760 nM (active)"},
      {"smiles": "CCC[CH2][Sn]([Cl])([CH2]CCC)[CH2]CCC", "AC50": "1830 nM (active)"},
      {"smiles": "Cc1cc(N=Nc2ccccc2C)ccc1N", "AC50": "25000 nM (active)"}
    ]},
    {"target": "human Endothelin Receptor Type A (ETA), EDNRA (gene 1909) (UniProt P25101)", "sequence (P25101 whole entry, looked up)": "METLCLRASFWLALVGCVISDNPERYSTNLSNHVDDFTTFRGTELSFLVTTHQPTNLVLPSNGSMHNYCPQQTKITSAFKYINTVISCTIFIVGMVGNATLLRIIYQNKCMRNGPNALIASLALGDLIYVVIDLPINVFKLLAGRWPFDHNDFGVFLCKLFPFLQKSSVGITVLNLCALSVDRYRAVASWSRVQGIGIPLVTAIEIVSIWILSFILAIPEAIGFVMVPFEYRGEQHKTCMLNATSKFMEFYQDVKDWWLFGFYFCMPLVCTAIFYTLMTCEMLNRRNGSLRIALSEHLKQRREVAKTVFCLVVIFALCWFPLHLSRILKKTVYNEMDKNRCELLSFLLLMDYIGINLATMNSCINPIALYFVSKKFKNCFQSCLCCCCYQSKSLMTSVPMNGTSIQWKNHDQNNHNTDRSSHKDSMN", "assay": "NVS_GPCR_hETA: NovaScreen (NVS) G Protein-Coupled Receptor Assay for human Endothelin Receptor Type A (ETA) (AID 2283265)", "in_short": "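Cell-free radioligand displacement using SH-SY5Y-derived protein, 3 h incubation, filter-based scintillation counting. Primary screen in duplicate at 25 uM; actives then run in concentration-response up to 50 uM; loss of binding fitted versus DMSO.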", "values": [
      {"smiles": "CCC(C)c1ccc(O)cc1", "note": "(centres undefined)", "outcome": "inactive"},
      {"smiles": "[Cl-].[Cl-].[Hg+2]", "AC50": "6760 nM (active)"},
      {"smiles": "CCC[CH2][Sn]([Cl])([CH2]CCC)[CH2]CCC", "AC50": "695 nM (active)"}
    ]},
    {"target": "human Dopamine Receptor D2 (DRD2), DRD2 (gene 1813) (UniProt P14416)", "sequence (P14416 whole entry, looked up)": "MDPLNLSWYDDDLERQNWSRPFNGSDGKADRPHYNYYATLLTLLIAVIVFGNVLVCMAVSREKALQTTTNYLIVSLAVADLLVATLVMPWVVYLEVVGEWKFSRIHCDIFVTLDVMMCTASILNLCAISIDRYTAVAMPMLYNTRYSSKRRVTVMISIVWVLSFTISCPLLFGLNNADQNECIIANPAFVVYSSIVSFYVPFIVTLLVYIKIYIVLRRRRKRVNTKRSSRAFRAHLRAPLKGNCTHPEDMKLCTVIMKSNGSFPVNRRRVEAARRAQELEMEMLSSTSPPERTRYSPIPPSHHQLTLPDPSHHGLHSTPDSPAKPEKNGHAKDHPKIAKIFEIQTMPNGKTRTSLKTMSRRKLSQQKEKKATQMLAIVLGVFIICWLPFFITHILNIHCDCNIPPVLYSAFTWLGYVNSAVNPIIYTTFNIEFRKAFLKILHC", "assay": "NVS_GPCR_hDRD2s: NovaScreen (NVS) G Protein-Coupled Receptor Assay for human Dopamine Receptor D2 (DRD2) (AID 2283266)", "in_short": "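Radioligand displacement used human DRD2 membranes extracted from CHO cells and was read by filter-based scintillation counting after 1.5 hours. Primary screening was in duplicate at 25 uM. Loss of signal versus DMSO was fitted, with concentration series in follow-up.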", "values": [
      {"smiles": "[O-][Cl+]O", "outcome": "inactive"},
      {"smiles": "N#CC(Br)Br", "outcome": "inactive"},
      {"smiles": "CCOC(=O)[C@]1(c2ccccc2)Oc2ccccc2[C@@H]1N", "AC50": "32.3 nM (active)"},
      {"smiles": "CCCCCCCCn1sccc1=O", "AC50": "26000 nM (active)"},
      {"smiles": "[Cl-].[Cl-].[Hg+2]", "AC50": "354 nM (active)"},
      {"smiles": "CCC[CH2][Sn]([Cl])([CH2]CCC)[CH2]CCC", "AC50": "525 nM (active)"}
    ]}
  ]
}
